MOR-DOR ag – agonists of human mu-delta opioid receptor heterodimerization. 0.3% of 340,000 active. activation, % at 9.3 µM. cells, OPRM1-OPRD1 heterodimerization, luminescence. AID 504326; in the data active means activation above about 18%;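 further: 0% = vehicle-treated cells and 100% = reference agonist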
MOR-DOR inv ag-1 – inverse agonists of human mu-delta opioid receptor heterodimerization; inhibition, % at 9.3 µM; 0.21% of 340,000 active; cell-based MOR-DOR heterodimer luminescence, inverse agonism; P35372+P41143; in the data active means inhibition above about 22%, passing the limit was not always enough;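 further: 0% = cells with DMSO and 100% = wells without cells with DMSO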
HTR5A ag ctr – HTR5A agonism, opioid heterodimer counter-screen. P47898. HTR5A agonist assay, luminescence, cell-based. activation, % at 9.3 µM. 0.61% of 340,000 active. AID 504692; in the data active means activation mostly above about 9.5%, no sharp cut-off; inactive means mostly below about 7.6%;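 further: 0% = cells with vehicle only and 100% = reference agonist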
Target sequence (P47898 whole entry, looked up): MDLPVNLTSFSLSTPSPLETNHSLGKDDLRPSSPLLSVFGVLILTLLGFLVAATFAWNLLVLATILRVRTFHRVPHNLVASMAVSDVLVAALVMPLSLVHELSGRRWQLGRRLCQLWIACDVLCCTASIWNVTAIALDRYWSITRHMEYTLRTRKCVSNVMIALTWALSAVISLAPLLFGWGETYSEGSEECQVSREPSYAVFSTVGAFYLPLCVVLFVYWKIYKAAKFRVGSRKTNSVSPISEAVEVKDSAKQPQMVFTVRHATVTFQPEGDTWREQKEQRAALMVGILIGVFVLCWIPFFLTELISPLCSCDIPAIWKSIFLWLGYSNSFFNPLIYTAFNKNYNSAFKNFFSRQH
HTR5A inv ag – inverse agonist of human HTR5A in OPRM1-OPRD1 counter-screen; P47898; HTR5A cell line, luminescence, inverse agonism; inhibition, % at 9.3 µM; 0.083% of 340,000 active; AID 504634; in the data active means inhibition mostly above about 23%, no sharp cut-off; inactive means mostly below about 18%;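 further: 0% = cells with DMSO and 100% = no-cell wells with DMSO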
MOR-DOR inv ag-2 – inverse agonist of OPRM1-OPRD1 heterodimerization in HTR5A counter-screen | shares compounds with HTR5A inv ag | U2OS counter-screen cells, complementation luminescence | inhibition, % at 9.3 µM | 190 tested, under 10 active | AID 504912;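 further: 0% = cells with DMSO and 100% = wells without cells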
HTR5A inv conf – HTR5A (human) inverse agonism, confirmation; shares compounds with HTR5A inv ag; HTR5A-expressing cells, luminescence; inhibition, % at 9.3 µM; 190 tested, under 10 active;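 further: 0% = cells with DMSO and 100% = no cells with DMSO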
Numbers without * were called inactive; i = inactive; . = no result given. Hits are enriched below; roughly 1.1% of the tested compounds scored in any of these assays. Unless noted, how the calls were made is not given here.

SMILES | MOR-DOR ag | MOR-DOR inv ag-1 | HTR5A ag ctr | HTR5A inv ag | MOR-DOR inv ag-2 | HTR5A inv conf
Nc1n[nH]c(=S)n1/N=C1/C(=O)Nc2ccccc21 | -1 | 7 | -1 | 3 | . | .
CCN(CC(=O)Nc1ccc2c(c1)OCCO2)C(=O)c1cc(Cl)nc2ccccc12 | -4 | 14 | -14 | 33* | -32 | -7
O=C(Cc1ccc(F)cc1)Nc1nccs1 | -4 | 21 | 2 | 12 | . | .
O=C(CN1CCN(S(=O)(=O)c2ccc(F)cc2)CC1)NC1CCCC1 | -1 | 7 | 0 | 35* | -17 | 6
Cc1ccc2c(c1)N(CCC(=O)NC1CCCCC1)C(=O)CO2 | -3 | 18 | 3 | -8 | . | .
CCN1CCN(c2ccc(S(=O)(=O)N3CCOCC3)cc2NC(=O)c2ccc(F)cc2Cl)CC1 | 0 | 0 | -4 | 13 | . | .
C=CCn1c(Cc2cccc3ccccc23)n[nH]c1=S | 1 | -4 | -8 | 28* | 2 | 2
C=CCn1c(CCn2c3ccccc3c3ccccc32)n[nH]c1=S | -2 | 9 | 2 | 24 | . | .
CCOc1cccc(/C=C/c2ccc3cccc(O)c3n2)c1OC | -1 | 3 | -15 | 53* | 0 | -7
CCS(=O)(=O)Nc1cccc(C(=O)CC2(O)C(=O)Nc3ccccc32)c1 (stereo not given) | -5 | 31 | 6 | 14 | . | .
O=C(Nc1nnc(-c2ccccc2)o1)c1nc2ccccc2s1 | -2 | 11 | -15 | 41* | i | 1
O=[N+]([O-])c1ccc2nc(NN=Cc3ccc(O)cc3)sc2c1 | -2 | 11 | -7 | 30* | -25 | 0
O=C1CCC[C@@H]2C[C@@]3(C[C@@H]4CCN1[C@H]24)Nc1cc([N+](=O)[O-])ccc1NC3=NC1CCCCC1 | -3 | 16 | -2 | 35* | -24 | -13
CCN(C(=O)COC(=O)c1ccccc1Cc1ccccc1)c1c(N)n(Cc2ccccc2)c(=O)[nH]c1=O | -4 | 17 | -1 | 3 | . | .
O=C1CCN(Cc2ccccc2)C=C1c1cccc(O)c1 | -3 | 13 | 1 | -5 | . | .
Cc1ccc(NC(=O)CSc2ncn[nH]2)cc1 | -3 | 17 | 3 | -9 | . | .
Brc1ccccc1/C=N/Nc1ccc2ccccc2n1 | 2 | -10 | -2 | -12 | . | .
CC(C)(C)C(=O)N1CCC[C@H]1C(O)(c1ccccc1)c1ccccc1 | -2 | 13 | -2 | -4 | . | .
COc1ccc2[nH]cc(CCNC(=S)NC3CCCC3)c2c1 | -2 | 9 | -2 | 24 | . | .
COc1cccc(CN2CC(C(=O)NC3CCC3)CCC2=O)c1 (stereo not given) | -1 | 7 | -2 | 6 | . | .
Cc1ccc(NC(=O)C(C)SCC(=O)Nc2ccc(F)cc2)cc1S(=O)(=O)N1CCOCC1 (stereo not given) | -1 | 4 | 0 | 1 | . | .
Cc1ccc(/C=C/c2nnc(-c3ccc(C)cc3)o2)cc1 | 2 | -13 | -18 | 42* | -42 | -199
CSC(=NS(=O)(=O)c1ccc(N)cc1)NS(=O)(=O)c1cccs1 | -3 | 14 | 2 | -8 | . | .
OCCN(CCO)c1ccc(C(c2ccc(Cl)cc2)c2ccc(N(CCO)CCO)cc2Cl)c(Cl)c1 | -1 | 3 | 1 | 16 | . | .
COc1ccc(C(=O)COC(=O)/C=C/c2ccco2)cc1F | -1 | 6 | -5 | 12 | . | .
SMILES | MOR-DOR ag | MOR-DOR inv ag-1 | HTR5A ag ctr | HTR5A inv ag | MOR-DOR inv ag-2 | HTR5A inv conf
CC(=O)N1c2ccccc2-c2nc3ccccc3n2C1C (stereo not given) | -4 | 17 | -8 | 32* | -8 | 0
Cc1csc(CN(C)C(=O)C2CCC(=O)N(CCN(C)C)C2)n1 (stereo not given) | -4 | 18 | -2 | 2 | . | .
C/C(=N\Nc1cc(-c2ccccc2)nc(-c2ccccc2)n1)c1ccc(O)c(C)c1 | -2 | 12 | -13 | 49* | -204 | -16
COc1ccc(/C=C(/NC(=O)c2cccs2)C(=O)NCc2ccco2)cc1OC | -1 | 8 | 14 | 44* | -37 | -8
COc1ccc(OCC(=O)NNC(=O)c2cc3ccccc3o2)cc1 | -2 | 9 | 2 | 39* | -24 | 7
COc1ccc(/C=C/C(=O)NC(=S)NNC(=O)c2cccs2)cc1 | -4 | 23 | -7 | 42* | 4 | -18
CCCCN(C(=O)CCNC(=O)NC12CC3CC(CC(C3)C1)C2)c1c(N)n(CCC)c(=O)[nH]c1=O | 0 | 0 | -2 | 5 | . | .
Cc1cc(C)c(COc2ccc(/C=N/n3c(C)n[nH]c3=S)cc2)c(C)c1 | 3 | -14 | -10 | 37* | -51 | -7
Oc1c(C(Nc2ccccn2)c2cccnc2)cc(Cl)c2cccnc12 (stereo not given) | 2 | -11 | -26 | 54* | 56* | 77*
CCOc1ccc(S(=O)(=O)n2ccc(C)n2)cc1 | -2 | 11 | -7 | 26* | 22 | -6
Oc1cccc2ccc(/C=C/c3ccccc3Cl)nc12 | -2 | 9 | -17 | 62* | -13 | 47*
CCOC(=O)c1c(N)n(C2CC(C)(C)NC(C)(C)C2)c2nc3ccccc3nc12 | -3 | 18 | 3 | 37* | -15 | 1
Cc1cc(C)nc(NNS(=O)(=O)c2c(C)cc(C(C)(C)C)cc2C)n1 | -5 | 25 | -5 | 12 | . | .
CN1CCN(C2=C(NS(=O)(=O)c3cccs3)C(=O)c3ccccc3C2=O)CC1 | 2 | -10 | 8 | -22 | . | .
O=C(COC(=O)c1cc(Br)ccc1O)Nc1cccnc1Cl | -2 | 12 | 0 | 1 | . | .
CCN(CC)c1ccc(/C=N/Nc2ccccc2)c(O)c1 | 0 | -1 | 0 | 45* | -108 | -21
Cc1cccc(C)c1OCC(=O)NC1CC1 | -2 | 9 | 3 | -6 | . | .
CCOc1ccc(N2CC(NC(=O)c3ccc4ccccc4c3)CC2=O)cc1 (stereo not given) | 1 | -3 | -2 | 0 | . | .
Cc1nc2cc(NC(=O)Nc3ccc(N4CCOCC4)cc3)ccc2n1C | -2 | 10 | -2 | 42* | -60 | -7
CCOC(=O)c1ccc(N2N=C(C)/C(=C/C=C/c3ccco3)C2=O)cc1 | -2 | 9 | -3 | 9 | . | .
COc1ccc(OC)c(S(=O)(=O)Nc2ccccc2C(=O)N2CCCCC2)c1 | 0 | 0 | -1 | 45* | -4 | -5
N#CC(C#N)=C(N)/C(C#N)=C/c1cc(O)c(O)c(O)c1 | 1 | -4 | -8 | 30* | 20 | 1
CC(C)C[C@@H](CO)N1CCN(Cc2cccnc2)CCC1=O | -2 | 9 | -10 | 28* | -8 | -5
C=CCSc1nnc(CC(OC)OC)n1-c1ccccc1 | 1 | -9 | 3 | 39* | -11 | -8
CCn1c(=O)cc(SCC(=O)N2CCN(Cc3ccc4c(c3)OCO4)CC2)c2ccccc21 | 3 | -17 | -1 | -4 | . | .
CN(C)/C=N/NC(=O)C1Cc2c(ccc3ccccc23)O1 (stereo not given) | -4 | 18 | 2 | -8 | . | .
CCOc1ccc(/C=N/n2c(-c3ccccc3)n[nH]c2=S)cc1 | 5 | -27 | -3 | 8 | . | .
N#CCCN(C(=O)COC(=O)COc1ccccc1Cc1ccccc1)c1ccccc1 | -2 | 6 | 4 | -9 | . | .
